{"source": "PubChem BioAssay AID463173", "about": "(ICCB-Longwood Screening Facility, Harvard Medical School, 2010)", "note": "The campaign covered roughly 52,000 compounds. About 4,300 (8.3%) were called active. Rule as the data show it: active = survival mostly below about 52% (no sharp cut-off); inactive = mostly above about 56%. What follows is part of a selection rich in actives, with near analogues and random picks from the rest."}
{"test_system": "DeltatarO mutant", "assay": "growth inhibition of S. aureus wild type versus tarO mutant, primary screen, teichoic acid synthesis inhibitors, RN4220, OD600 (AID 463173)", "conditions": "OD600, 18 h, active compounds read low, screened at 18.75 µg/mL (by protocol)"}
{"smiles": "Cc1cc(NC(=O)CSc2nc(-c3ccccc3F)nc3c2c(=O)n(C)c(=O)n3C)no1", "survival": "86% (inactive)"}
{"smiles": "O=C(c1cc2c(=O)[nH]c3ccccc3c2s1)N1CCN(c2ccc(F)cc2)CC1", "survival": "51% (inactive)"}
{"smiles": "CCn1c(=O)cc(SCC(=O)NCCc2cc(OC)ccc2OC)c2ccccc21", "survival": "61% (inactive)"}
{"smiles": "CCCS(=O)(=O)NCCc1sc2nc(-c3ccc(Cl)cc3)nn2c1C", "survival": "70% (inactive)"}
{"smiles": "CC(C)OCCCN(Cc1ccco1)C(=O)c1cc2c(s1)-c1ccccc1OC2", "survival": "-5% (active)"}
{"smiles": "Cc1ccc(CNS(=O)(=O)c2ccc3c(c2)CCN3S(C)(=O)=O)cc1", "survival": "94% (inactive)"}
{"smiles": "COc1ccccc1N1CCN(C(=O)COc2ccccc2C#N)CC1", "survival": "81% (inactive)"}
{"smiles": "O=C(NCc1ccncc1)C1CCN(C(=O)c2cccc(Cl)c2)CC1", "survival": "74% (inactive)"}
{"smiles": "COc1ccc(CNC(=O)c2cnc3sc(N4CCCC4)nn3c2=O)c(OC)c1", "survival": "70% (inactive)"}
{"smiles": "O=C(Nc1ccc2nc(SCCOc3ccccc3)sc2c1)c1ccco1", "survival": "99% (inactive)"}
{"smiles": "CC(=O)c1ccc(NS(=O)(=O)c2ccc(-c3cc(C)no3)s2)cc1", "survival": "122% (inactive)"}
{"smiles": "COc1ccc(Nc2c3c(nc4ccccc24)CCC3)cc1Cl", "survival": "59% (inactive)"}
{"smiles": "CCc1ccc(CNC(=O)CN(c2ccc(C)cc2)S(=O)(=O)N(C)C)cc1", "survival": "76% (inactive)"}
{"smiles": "COc1ccc(CNC(=O)c2ccc3c(Cl)c4c(nc3c2)CCCC4)c(OC)c1", "survival": "92% (inactive)"}
{"smiles": "CCS(=O)(=O)N1CCCc2cc(C(=O)Nc3cccc(C(C)=O)c3)ccc21", "survival": "89% (inactive)"}
{"smiles": "Cc1nn(-c2ccccc2)c2sc(C(=O)Nc3ccc(Br)cc3)cc12", "survival": "26% (active)"}
{"smiles": "COc1ccc(N2CCN(C(=O)c3ccc4nc(N5CCC(C)CC5)sc4c3)CC2)cc1", "survival": "84% (inactive)"}
{"smiles": "Cc1ccc(NC(=O)c2nc(S(C)(=O)=O)ncc2N(Cc2ccco2)Cc2ccco2)cc1", "survival": "44% (inactive)"}
{"smiles": "COc1ccc(CNC(=O)CSc2c3c(nc4ccc(Cl)cc24)CCCC3)cc1", "survival": "77% (inactive)"}
{"smiles": "COc1ccc(Nc2ncnc3c2cnn3C)c(OC)c1", "survival": "89% (inactive)"}
{"smiles": "CC(C)c1ccc(OC(=O)c2cc(-c3ccc4c(c3)OCCO4)on2)cc1", "survival": "8% (active)"}
{"smiles": "Cc1cc(NC(=O)c2cc(-c3ccc(Cl)c(Cl)c3)on2)n(-c2ccccc2)n1", "survival": "63% (inactive)"}
{"smiles": "CCN(CC)C(=O)c1sc(NC(C)=O)c(C(=O)OC)c1C", "survival": "99% (inactive)"}
{"smiles": "COc1cccc(Cn2cc(S(=O)(=O)c3ccc(C)cc3)c(=O)c3cc4c(cc32)OCO4)c1", "survival": "67% (inactive)"}
{"smiles": "Cc1ccc(-c2nnc3ccccc3c2C(=O)Nc2ccc(F)cc2)cc1", "survival": "100% (inactive)"}
{"smiles": "COc1ccc(CCNC(=O)Cn2cc(C(=O)c3ccccc3)c(=O)c3ccc(C)nc32)cc1OC", "survival": "124% (inactive)"}
{"smiles": "Cc1ccc(Cn2c(SCc3ccc(C(=O)N4CCCCC4)cc3)nc3ccncc32)cc1", "survival": "7% (active)"}
{"smiles": "CC(=O)Nc1nonc1-c1nnc(SCC(=O)Nc2ccc(C)c(Cl)c2)n1C", "survival": "60% (active)"}
{"smiles": "CCOc1cc(CNc2ccc(O)cc2)cc(Br)c1OCc1ccccc1", "survival": "3% (active)"}
{"smiles": "Cc1ccc(CN2C(=O)C(O)(c3c[nH]c4ccccc34)c3cc(Cl)ccc32)cc1", "note": "(centres undefined)", "survival": "-3% (active)"}
{"smiles": "O=C(Nc1ccc(Cl)cc1)C(NS(=O)(=O)c1cccs1)c1ccccc1", "note": "(centres undefined)", "survival": "19% (active)"}
{"smiles": "CCC(C(=O)N1CCN(c2cc(Cl)ccc2C)CC1)n1nc(C)n2c(cc3occc32)c1=O", "note": "(centres undefined)", "survival": "69% (inactive)"}
{"smiles": "CC1CCN(c2ccc(-c3cccc(NS(=O)(=O)c4ccc(Cl)s4)c3)nn2)CC1", "survival": "72% (inactive)"}
{"smiles": "CCOc1ccc2nc(Cl)c(C3CC(c4ccc(C)cc4)=NN3C(=O)CCC(=O)O)cc2c1", "note": "(centres undefined)", "survival": "50% (inactive)"}
{"smiles": "CN(Cc1ccco1)S(=O)(=O)c1nnc(NC(=O)c2ccccc2)s1", "survival": "23% (active)"}
{"smiles": "COc1ccc(C(=O)c2oc3ccccc3c2NC(=O)c2cc(=O)c3ccc(C)cc3o2)cc1Cl", "survival": "44% (active)"}
{"smiles": "O=C(CCNS(=O)(=O)c1cccc2nsnc12)Nc1ccc(F)cc1", "survival": "56% (inactive)"}
{"smiles": "CCCSc1ncc(Cl)c(C(=O)Nc2c(C(=O)Nc3ccc(C)cc3)oc3ccccc23)n1", "survival": "62% (inactive)"}
{"smiles": "Cc1cc(SCCN2CCOCC2)nc2ccccc12", "survival": "68% (inactive)"}
{"smiles": "CC1CCc2c(sc3nnn(CCCCOc4ccc(Cl)cc4)c(=O)c23)C1", "note": "(centres undefined)", "survival": "107% (inactive)"}
{"smiles": "COC(=O)c1cc(NC(=O)c2nn(C)c3c2CSc2ccccc2-3)cc(C(=O)OC)c1", "survival": "88% (inactive)"}
{"smiles": "CCSc1nnc2c(n1)OC(c1ccc(OC)c(OC)c1)N(C(C)=O)c1ccccc1-2", "note": "(centres undefined)", "survival": "53% (inactive)"}
{"smiles": "CN(C)CCNC(=O)Cn1c(=O)c2cccn2c2ccc(F)cc21", "survival": "103% (inactive)"}
{"smiles": "Cc1cccc(NCc2nc3ccccc3n2CCOc2ccccc2C)c1", "survival": "3% (active)"}
{"smiles": "CCCN1C(=O)c2[nH]nc(-c3ccccc3O)c2C1c1ccc(OCc2ccccc2)c(OCC)c1", "note": "(centres undefined)", "survival": "40% (active)"}
{"smiles": "Cc1cccc(CS(=O)(=O)c2ncc(Cl)c(C(=O)NCc3ccccc3)n2)c1", "survival": "-1% (active)"}
{"smiles": "CC(=O)N1CCc2c(sc(NC(=O)CSc3ccc(F)cc3)c2-c2nc3ccccc3s2)C1", "survival": "108% (inactive)"}
{"smiles": "CCN1CCOC(=O)C1CC(=O)Nc1cc(C)cc(C)c1", "note": "(centres undefined)", "survival": "142% (inactive)"}
{"smiles": "FC(F)(F)c1cccc(C(c2nnnn2Cc2ccccc2)N(Cc2ccco2)CC2CCCO2)c1", "note": "(centres undefined)", "survival": "105% (inactive)"}
{"smiles": "O=C(CC1Sc2ccc(C(F)(F)F)cc2NC1=O)Nc1ccc(Cl)c(C(F)(F)F)c1", "note": "(centres undefined)", "survival": "22% (active)"}
{"smiles": "COc1ccc(NC(=O)c2c(NCc3cccc(OC)c3)sc3c2CCCC3)cc1", "survival": "86% (inactive)"}
{"smiles": "O=C(CSc1ncc2c(n1)-c1ccccc1N(Cc1ccc(F)cc1)S2(=O)=O)NCCc1ccccc1", "survival": "94% (inactive)"}
{"smiles": "CCn1cnc2sc3c(c2c1=O)CCCC3", "survival": "101% (inactive)"}
{"smiles": "COc1ccc(-c2cc(C(=O)Oc3ccc(Br)cc3)c3ccccc3n2)cc1", "survival": "48% (inactive)"}
{"smiles": "Cc1cc(S(=O)(=O)NCC(c2ccco2)S(=O)(=O)c2cccs2)ccc1F", "note": "(centres undefined)", "survival": "101% (inactive)"}
{"smiles": "Cc1nnc(SCC(=O)O)o1", "survival": "75% (inactive)"}
{"smiles": "Cc1cc(OC(C)C(=O)N2CCN(CCc3ccccn3)CC2)ccc1Cl", "note": "(centres undefined)", "survival": "68% (inactive)"}
{"smiles": "Cc1nc2sccn2c(=O)c1S(=O)(=O)Nc1cccc(Cl)c1C", "survival": "68% (inactive)"}
{"smiles": "Cc1ccc(CNC(=O)CCc2nc3cccnc3n2Cc2ccccc2)cc1", "survival": "74% (inactive)"}
{"smiles": "CCC(=O)C1=C(c2ccccc2)N(C(=O)CC)n2c(nnc2C2CCCCC2)S1", "survival": "55% (inactive)"}
{"smiles": "Cc1ccccc1Nc1c(-c2c[nH]c3ccccc23)nc2ccccn12", "survival": "69% (inactive)"}
{"smiles": "CC(=O)Nc1ccc(NC(=O)C(NC(=O)C2CCC(C)CC2)C(C)C)cc1", "note": "(centres undefined)", "survival": "128% (inactive)"}
{"smiles": "CCOC(=O)c1ccccc1NC(=O)CSc1ccc(-c2sc(-c3ccccc3)nc2C)nn1", "survival": "34% (inactive)"}
{"smiles": "COc1cccc(-c2nnc(SCC(=O)N3CCc4ccccc43)o2)c1", "survival": "70% (inactive)"}
{"smiles": "CCOc1ccc(CCNC(=O)c2cn(-c3ccc(OC)cc3)c(=O)c3ccccc23)cc1OCC", "survival": "111% (inactive)"}
{"smiles": "COc1ccc(NC(=O)c2c(C)oc3ccc(O)c(CN4CCCC(C)C4)c23)cc1Cl", "note": "(centres undefined)", "survival": "52% (active)"}
{"smiles": "Cc1ccc(C)c(N2CCN(C(c3ccccc3)c3nnc(-c4ccccc4F)o3)CC2)c1", "note": "(centres undefined)", "survival": "61% (inactive)"}
{"smiles": "COc1ccc(S(=O)(=O)N(CC(=O)NCCc2ccccc2)c2ccc(Cl)cc2)cc1", "survival": "83% (inactive)"}
{"smiles": "Cn1c(=O)n(C)c2cc(CNCc3ccccc3)ccc21", "survival": "88% (inactive)"}
{"smiles": "O=C(CN(CC1CCCO1)S(=O)(=O)c1ccc(S(=O)(=O)N2CCOCC2)cc1)Nc1ccccc1", "note": "(centres undefined)", "survival": "89% (inactive)"}
{"smiles": "COc1cccc(C(=O)c2sc3nc(-c4ccccc4)cc(C(F)(F)F)c3c2N)c1", "survival": "37% (active)"}
{"smiles": "CC1CCCCN1C(=O)CSc1nc(C2CC2)nc2ccccc12", "note": "(centres undefined)", "survival": "82% (inactive)"}
{"smiles": "COC(=O)c1c(NC(=O)c2c(OC)cccc2OC)sc2c1CCCC2", "survival": "13% (active)"}
{"smiles": "COc1ccc(C2CC(=O)c3cnc4c(-c5ccc(F)cc5)c(C)nn4c3C2)cc1OC", "note": "(centres undefined)", "survival": "80% (inactive)"}
{"smiles": "Cc1ccc(NC(=O)Cn2c(CCC(=O)O)ccc2-c2ccc(Cl)cc2)cc1", "survival": "53% (inactive)"}
{"smiles": "N#Cc1ccccc1CSc1nnc(-c2ccccc2)o1", "survival": "61% (inactive)"}
{"smiles": "COc1ccc(CCNC(=O)c2cc3c(-c4ccccc4F)nn(C)c3s2)c(OC)c1", "survival": "85% (inactive)"}
{"smiles": "COc1cccc(NC(=O)CCN2CCN(CCO)CC2)c1", "survival": "158% (inactive)"}
{"smiles": "Cc1ccc2oc(-c3cc(NC(=O)Cc4ccccc4)ccc3Cl)nc2c1", "survival": "52% (active)"}
{"smiles": "CCc1nc2cccnc2n1-c1ccc(CC(=O)Nc2cccc(C)c2C)cc1", "survival": "81% (inactive)"}
{"smiles": "COc1ccc(CCNC(=O)c2c[nH]n3c(=O)c(Cc4ccccc4Cl)c(C)nc23)cc1OC", "survival": "32% (active)"}
{"smiles": "CCc1ccc2oc(-c3ccc(NC(=O)c4cc5ccccc5o4)cc3)nc2c1", "survival": "40% (active)"}
{"smiles": "O=C(c1cccn1-c1nnc(N2CCCC2)s1)N1CCN(c2ccc(Cl)cc2)CC1", "survival": "63% (inactive)"}
{"smiles": "COc1ccc(CCNC(=O)CCCn2c(SCC(N)=O)nc3cc4c(cc3c2=O)OCO4)cc1OC", "survival": "72% (inactive)"}
{"smiles": "COc1ccc(N(CC(=O)NCCc2ccccc2)S(=O)(=O)c2ccccc2)c(OC)c1", "survival": "57% (inactive)"}
{"smiles": "CCCCOc1ccc(C(=O)Nc2cccc(-c3nc4ccccc4o3)c2C)cc1", "survival": "76% (inactive)"}
{"smiles": "COc1ccc(OC)c(S(=O)(=O)Nc2cc3c(cc2C)n(C)c(=O)c(=O)n3C)c1", "survival": "84% (inactive)"}
{"smiles": "COC(=O)c1cc(-c2cc(OC)c(OC)c(OC)c2)no1", "survival": "99% (inactive)"}
{"smiles": "CCC(O)c1nc2ccccc2n1Cc1cc(C)ccc1C", "note": "(centres undefined)", "survival": "86% (inactive)"}
{"smiles": "Cc1ccc(OCc2nc(-c3ccc(C(=O)N4CCN(c5cc(Cl)ccc5C)CC4)cc3)oc2C)cc1", "survival": "76% (inactive)"}
{"smiles": "COc1ccc(OC)c(NC(=O)c2cc(=O)c3c(C)cc(C)cc3o2)c1", "survival": "42% (active)"}
{"smiles": "CC(=O)Nc1ccccc1-c1nc2ccccc2n(CC(=O)Nc2cccc(C)c2C)c1=O", "survival": "117% (inactive)"}
{"smiles": "O=C(CN1CCC(NC(=O)Nc2ccccc2-c2ccccc2)CC1)NCc1ccco1", "survival": "78% (inactive)"}
{"smiles": "O=C(CSc1nncn2c1cc1occc12)Nc1ccc(F)c(Cl)c1", "survival": "65% (inactive)"}
